This passage reports AC50 and outcome results from PubChem BioAssay (EPA / NIEHS).

SMILES strings stand for the structures. Calls of active or inactive are those of the source. The calls were made as follows: active = hit-call score of the fitted dose curve at least 0.9, where 1 is the maximum; inactive = score below 0.9.

The assay in a line: BSK_3C_SRB: Viability Assessment in the BioMAP Diversity Plus: 3C Assay (AID 2283023).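 Also: fitted both ways against DMSO so a hit may be signal rise or drop.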 Conditions: primary human endothelial cells (HUVEC). On the procedure:
BSK_3C is a cell-based, multiplexed-readout assay that uses umbilical vein endothelium, a human vascular primary cell, with measurements taken at 24 hours after chemical dosing in a 96-well plate.BSK_3C_SRB is an assay component measured in the BSK_3C assay. It measures 0.1% sulforhodamine related to cell death using Sulforhodamine staining technology.Data from the assay component BSK_3C_SRB was analyzed into 1 assay endpoint. This assay endpoint, BSK_3C_SRB, was analyzed with bidirectional fitting relative to DMSO as the negative control and baseline of activity. Using a type of viability reporter, gain or loss-of-signal activity can be used to understand changes in the signaling. Furthermore, this assay endpoint can be referred to as a primary readout, because this assay has produced multiple assay endpoints where this one serves a signaling function. To generalize the intended target to other relatable targets, this assay endpoint is annotated to the cell morphology intended target family, where the subfamily is cell conformation.
The levels of cell surface (or secreted, indicated by the prefix "s") biomarker endpoints were measured by ELISA. Overt cytotoxicity to cells in confluent adherent cultures (all systems other than the BT system) was assessed by measuring total protein levels using sulforhodamine B (SRB) staining in parallel cultures at the time of biomarker measurements, indicated as SRB endpoints. For proliferation assays for adherent cell types, individual cell types are cultured at sub-confluence and relative cell numbers quantified by SRB staining at time points optimized for each system (48 h: 3C and CASM3C systems; 72 h: BT and HDF3CGF systems; 96 h: SAg system). SRB was performed by staining cells with 0.1% SRB after fixation with 10% TCA and reading wells at 560 nm.Viability and proliferation of PBMC (T cells) was quantified by Alamar Blue reduction for the SAg and BT systems. For PBMC viability (referred to as PBMC Cytotoxicity within the assay endpoint names), cells were plated (75,000/well in a 96-well plate) and then chemical samples added for 1 h before addition of activators, SEB and TSST-1 (20 ng/mL final concentration each). Cells were incubated for 90 h. Then, Alamar Blue (20 uL/well) (Invitrogen, Cat DAL1100) was added for 6 h, and the plates were read with a fluorescence microplate reader at 546/580 nm (excitation/emission). For PBMC proliferation, cells were plated and activated as above but incubated for only 16 h prior to addition of Alamar Blue. Plates were read after 6 h.
For the molecule `Cc1c2ccccc2c(C)c2c1ccc1ccccc12`, the AC50 is 13.4 µM (active). For `CCCCCc1ccc(N)cc1`, the AC50 is 17.8 µM (active). On to `CCO[Si](CCCNC(N)=O)(OCC)OCC`, for which the result was inactive. In the case of `COc1cc(C(=O)NC2CCN(C)CC2)ccc1Nc1ncc2c(n1)N(C1CCCC1)CC(F)(F)C(=O)N2C`, the half-maximal activity concentration (AC50) was 18.6 µM (active). Regarding `O=c1[nH]sc2ccccc12`, the AC50 is 13.8 µM (active). Turning to `CN(C)C(=O)C1(N2CCCCC2)CCN(CC[C@@]2(c3ccc(Cl)c(Cl)c3)CN(C(=O)c3ccccc3)CCO2)CC1`, the AC50 was 7.1 µM (active). As to `CC(C)(C)c1cc(/C=C2\SC(N)=NC2=O)cc(C(C)(C)C)c1O`, the AC50 is 29.1 µM (active). In the case of `CC(=O)N1CCN(c2ccc(OC[C@H]3CO[C@](Cn4ccnc4)(c4ccc(Cl)cc4Cl)O3)cc2)CC1`, the AC50 was 29.1 µM (active). In the case of `NCc1cccc(C2CCN(C(=O)c3ccc(C#Cc4ccccc4F)o3)CC2)c1`, the AC50 was 11 µM (active). For the molecule `CCCC(=O)OCCC(C)C`, the result was inactive.

For `O=C(O)c1ccccc1C(=O)OCc1ccccc1`, the result was inactive. As to `O=C=NCCCCCCN=C=O`, the result was inactive. Turning to `CN(C)c1ccc(C(=C2C=CC(=[N+](C)C)C=C2)c2ccc(N(C)C)cc2)cc1`, the AC50 was 4.93 µM (active).

As to `CCCCOC(=O)CC(CC(=O)OCCCC)(OC(C)=O)C(=O)OCCCC`, the outcome was inactive.

`O=C(O)Cc1cc(I)c(Oc2ccc(O)c(I)c2)c(I)c1`: the result was inactive. For the molecule `O=C1O[C@H]([C@@H](O)CO)C(O)=C1O`, the result was inactive. `CCCCCCCCCCCO`: the concentration at half-maximal activity (AC50) was 31.3 µM (active). Turning to `CCCCCCCC[Si](OCC)(OCC)OCC`, the AC50 is 31.4 µM (active). Consider `O=C(O)Cn1c(=O)n(Cc2ccc(Br)cc2F)c(=O)c2ccc(Cl)cc21`, for which the outcome was inactive. In the case of `Cc1ccc(C(C)C)cc1`, the result was inactive. `CC/C(=C(/CC)c1ccc(O)cc1)c1ccc(O)cc1`: the AC50 is 20 µM (active).

As to `CCN(Cc1cccnc1)C(=O)c1cccc(Cl)c1[C@]1(C)C(=O)N(Cc2ccc(OC)cc2OC)c2ccc(Cl)cc21`, the AC50 is 6.28 µM (active).

For the molecule `CN(C[C@@H](CC[N+]12CCC(C3CCCCC3)(CC1)CC2)c1ccc(Cl)c(Cl)c1)C(=O)c1cc(C(F)(F)F)cc(C(F)(F)F)c1`, the AC50 was 12.9 µM (active). With `CC[C@H](NC(=O)c1cc(F)ccc1NS(=O)(=O)c1cccc2cccnc12)c1ccccc1`, the result was inactive. For the molecule `O=CCCCC=O`, the AC50 was 31.7 µM (active).

Consider `Clc1ccccc1C(c1ccccc1)(c1ccccc1)n1ccnc1`, for which the AC50 is 11.9 µM (active). Regarding `Cc1occc1C(=O)Nc1ccc(C(=O)N2CCC(F)(F)/C(=C\C(=O)N3CCC(N4CCCCC4)CC3)c3ccccc32)cc1`, the AC50 was 11.5 µM (active). The same measure, in the same setting: then `CCN(CC)C(=O)c1cc(S(=O)(=O)Cc2ccccc2)c(N2CCC(c3ccccc3)CC2)cc1N(CC)CCN(C)C`, with 5.18 µM (active).

With `c1ccc2n[nH]nc2c1`, the outcome was inactive. For `Cc1cccc2ccccc12`, the result was inactive. In the case of `Cc1cn([C@H]2C[C@H](N=[N+]=[N-])[C@@H](CO)O2)c(=O)[nH]c1=O`, the result was inactive. With `CC(O)CC(C)(C)O` (stereo not given), the outcome was inactive. Turning to `CC(C)(C)c1csc(-c2cc3cc(OCc4ccccc4CC(=O)O)ccc3o2)n1`, the half-maximal activity concentration (AC50) was 21.5 µM (active). Consider `CN1C(=O)CC[C@H]1c1cccnc1`, for which the result was inactive.

In the case of `CCCCCCCCCC(=O)O`, the outcome was inactive. With `CCN(Cc1cccc(S(=O)(=O)O)c1)c1ccc(C(=C2C=CC(=[N+](CC)Cc3cccc(S(=O)(=O)O)c3)C=C2)c2ccccc2S(=O)(=O)[O-])cc1`, the outcome was inactive. With `NC(=O)c1nc(-c2cccc(-c3cc(F)ccc3OCC(F)(F)C(F)(F)F)c2)n[nH]1`, the AC50 was 31.9 µM (active). On to `O=c1ccc2ccccc2o1`, for which the result was inactive.

Turning to `O=c1c(-c2ccc(O)cc2)coc2cc(O)cc(O)c12`, the AC50 was 25.8 µM (active). In the case of `Cc1oc2c(NC(=O)c3c(Cl)cccc3Cl)cccc2c1C(C)(C)O`, the AC50 is 25 µM (active).

A word on the AC50: it is the midpoint of the concentration-response curve, whichever way the signal moves.
